The results in this text go back to PubChem BioAssay.

A short description of assay [1]: antimalarial activity against Dd2 strain (AID 2302;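 active = growth inhibition above 50% at the single 2 µM test dose, taken to imply half-maximal potency below 2 µM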;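 also: 0% = DMSO untreated growth and 100% = chloroquine plus artemisinin killed control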). The following applies: P. falciparum Dd2 in RBCs, LDH growth readout, 72 h; at 2 µM; active compounds read high.
Assay [2] in a line: HepG2 cytotoxicity, primary screen, cytotoxicity control for P. falciparum antimalarial project, cell-based, ATP luminescence (AID 2303;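 active = inhibition above 50%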;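 also: 0% = DMSO wells and 100% = digitonin-killed cells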). The following applies: HepG2 viability, 24-48 h, at 10 µM, active compounds read high.
In assay [3] the target is L-lactate dehydrogenase (Plasmodium falciparum (isolate CDC / Honduras)) (UniProt Q27743). The assay is described as follows: PfLDH activity inhibition – cell lysate, 3D7 strain, counter-screen for P. falciparum growth inhibition project (AID 2304).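 Also: 0% = vehicle and 100% = reference inhibitor.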 The following applies: P. falciparum 3D7 crude extract, LDH APAD/NBT absorbance; at 2 µM; active compounds read high. Background: Counterscreens check selectivity or assay interference.
Chain of L-lactate dehydrogenase (Plasmodium falciparum (isolate CDC / Honduras)) (Q27743 whole entry, looked up): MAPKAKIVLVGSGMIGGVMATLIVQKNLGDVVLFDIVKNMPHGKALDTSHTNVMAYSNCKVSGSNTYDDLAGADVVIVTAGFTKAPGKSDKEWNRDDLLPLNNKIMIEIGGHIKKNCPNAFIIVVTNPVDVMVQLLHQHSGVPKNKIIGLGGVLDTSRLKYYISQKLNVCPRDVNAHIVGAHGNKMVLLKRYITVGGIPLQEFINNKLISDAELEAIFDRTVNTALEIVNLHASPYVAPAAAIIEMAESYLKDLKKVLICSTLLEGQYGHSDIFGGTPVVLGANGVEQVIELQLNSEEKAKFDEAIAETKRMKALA

Assay [4] in a line: inhibition of 3D7 malaria parasite growth – strain 3D7 (AID 2306).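 Also: 0% = DMSO wells and 100% = chloroquine plus artemisinin control wells.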 As to conditions: P. falciparum 3D7 erythrocytic growth, LDH absorbance, 72 h; at 2 µM; active compounds read high.
For assay [5], the target named is Calcium-dependent protein kinase 1 (Plasmodium falciparum (isolate 3D7)) (UniProt P62344). The assay is described as follows: PfCDPK1 kinase inhibitors, biochemical, TCAMS library (AID 1159585; cut-off not given, nearly all actives have IC50 up to about 0.98 µM;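 also: inhibitors leave more ATP so luminescence rises with inhibition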). As to conditions: recombinant PfCDPK1, Kinase-Glo ATP depletion luminescence.
Chain of Calcium-dependent protein kinase 1 (Plasmodium falciparum (isolate 3D7)) (P62344 whole entry, looked up): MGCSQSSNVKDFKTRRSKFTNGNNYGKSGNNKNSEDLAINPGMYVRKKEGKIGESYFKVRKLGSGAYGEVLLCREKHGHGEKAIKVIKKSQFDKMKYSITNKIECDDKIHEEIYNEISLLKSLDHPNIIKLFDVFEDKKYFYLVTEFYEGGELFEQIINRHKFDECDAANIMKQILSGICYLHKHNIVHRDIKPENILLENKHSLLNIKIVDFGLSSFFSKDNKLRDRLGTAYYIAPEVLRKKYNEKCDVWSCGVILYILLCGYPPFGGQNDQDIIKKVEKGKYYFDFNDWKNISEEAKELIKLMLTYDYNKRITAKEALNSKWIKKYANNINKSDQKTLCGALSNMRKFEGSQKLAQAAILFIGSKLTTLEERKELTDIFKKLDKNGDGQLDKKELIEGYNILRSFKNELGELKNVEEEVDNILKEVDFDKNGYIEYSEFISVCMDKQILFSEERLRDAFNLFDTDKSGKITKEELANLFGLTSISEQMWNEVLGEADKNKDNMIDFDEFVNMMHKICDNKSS
In assay [6] the target is Plasmodium falciparum protein kinase 6 (PK6, PF3D7_1337100) (UniProt Q8IDW1). The assay is described as follows: PfPK6 kinase inhibitors, biochemical, TCAMS library (AID 1159586). As to conditions: recombinant PfPK6, Kinase-Glo ATP depletion luminescence. (Kinase-Glo reads ATP consumption through a luciferase reaction.)
Chain of Plasmodium falciparum protein kinase 6 (PK6, PF3D7_1337100) (Q8IDW1 1-305): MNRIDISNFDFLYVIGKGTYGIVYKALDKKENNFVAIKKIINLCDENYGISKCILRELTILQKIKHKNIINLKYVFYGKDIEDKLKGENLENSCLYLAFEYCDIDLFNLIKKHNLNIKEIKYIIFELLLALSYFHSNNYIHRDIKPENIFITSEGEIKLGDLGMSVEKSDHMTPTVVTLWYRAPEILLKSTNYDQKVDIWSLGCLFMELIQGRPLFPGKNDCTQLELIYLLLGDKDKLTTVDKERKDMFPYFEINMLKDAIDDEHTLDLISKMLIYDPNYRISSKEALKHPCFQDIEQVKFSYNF
Assay [7] deals with Protein kinase 7 (PK7), Plasmodium falciparum 3D7 (PF3D7_0213400) (UniProt Q7YTF7). The assay is described as follows: inhibition of Plasmodium PK7 catalytic activity – biochemical, TCAMS antimalarial set, Kinase-Glo luminescence (AID 1159587). The following applies: recombinant PfPK7, Kinase-Glo ATP depletion luminescence.
Chain of Protein kinase 7 (PK7), Plasmodium falciparum 3D7 (PF3D7_0213400) (Q7YTF7 1-343): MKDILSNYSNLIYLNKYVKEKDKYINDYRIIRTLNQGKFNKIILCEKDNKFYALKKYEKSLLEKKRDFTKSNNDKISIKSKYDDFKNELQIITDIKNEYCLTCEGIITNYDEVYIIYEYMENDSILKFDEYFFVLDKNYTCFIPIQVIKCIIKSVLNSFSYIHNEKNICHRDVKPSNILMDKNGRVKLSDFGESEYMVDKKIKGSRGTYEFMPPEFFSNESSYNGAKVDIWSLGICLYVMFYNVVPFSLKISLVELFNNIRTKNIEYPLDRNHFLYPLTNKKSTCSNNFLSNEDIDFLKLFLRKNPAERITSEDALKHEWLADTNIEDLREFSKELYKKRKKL
Assay [8] deals with Calcium-dependent protein kinase 4 (Plasmodium falciparum (isolate 3D7)) (UniProt Q8IBS5). The assay is described as follows: PfCDPK4 kinase inhibitors, biochemical, TCAMS library (AID 1159588; cut-off not given, nearly all actives have IC50 up to about 0.91 µM). The following applies: recombinant PfCDPK4, Kinase-Glo ATP depletion luminescence.
Chain of Calcium-dependent protein kinase 4 (Plasmodium falciparum (isolate 3D7)) (Q8IBS5 whole entry, looked up): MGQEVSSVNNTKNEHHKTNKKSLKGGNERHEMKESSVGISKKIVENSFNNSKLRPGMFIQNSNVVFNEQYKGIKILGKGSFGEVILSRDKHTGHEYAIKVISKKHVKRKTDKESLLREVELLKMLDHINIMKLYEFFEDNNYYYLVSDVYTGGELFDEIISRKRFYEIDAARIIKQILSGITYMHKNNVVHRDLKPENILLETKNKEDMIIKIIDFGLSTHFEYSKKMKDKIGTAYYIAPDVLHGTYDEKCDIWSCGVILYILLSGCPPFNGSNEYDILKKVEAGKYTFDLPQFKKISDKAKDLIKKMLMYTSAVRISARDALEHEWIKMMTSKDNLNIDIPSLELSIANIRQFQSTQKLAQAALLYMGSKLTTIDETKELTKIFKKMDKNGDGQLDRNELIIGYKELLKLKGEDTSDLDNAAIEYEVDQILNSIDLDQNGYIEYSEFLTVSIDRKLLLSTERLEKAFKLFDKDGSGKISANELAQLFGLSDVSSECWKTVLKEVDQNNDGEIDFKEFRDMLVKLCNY

Values without a mark were called inactive. For some of these results: Results with a measured potency or affinity are listed apart. Active and inactive are the calls of the source. Unless noted, no rule for the calls is given here.

One may read the inhibition as the drop in the measured response relative to a control, in per cent. As to `CC(C)(C)CC(C)(C)c1ccc(O)c(C(=O)Nc2cccc([N+](=O)[O-])c2)c1`, the growth inhibition in assay [1] was 97% (active); in assay [4] it was 95% (active). The inhibition in assay [2] was 49%; in assay [3] it was -8%. Moreover, the outcome in assay [5], in assay [6], in assay [7] and in assay [8] was inactive.
With `O=C(Nc1ccc(Cl)cc1C(=O)Nc1ccncc1)c1ccc(Cl)cc1Cl`, the growth inhibition in assay [1] was 75% (active); in assay [4], 99% (active). Besides, the inhibition in assay [2] was 8%; in assay [3], -5%. For the same compound, the result in assay [5], in assay [6], in assay [7] and in assay [8] was inactive.
`COc1ccccc1-n1ccnc1SCC(=O)Nc1cc(C(F)(F)F)ccc1Cl`: the growth inhibition in assay [1] and in assay [4] was 97% (active) in each case. The inhibition is -2% in assay [2] and 2% in assay [3]. The result in assay [5], in assay [6], in assay [7] and in assay [8] was inactive.
Take `COc1ccc(CNCc2ccc(-c3ccc(-c4nc5ccc(F)cc5[nH]4)cc3)cc2)cc1`: the results for the growth inhibition in assay [1] and in assay [4] were 83% (active) and 99% (active), respectively. Also, the figures for the inhibition in assay [2] and in assay [3] were 70% (active) and 5%, respectively. For the same compound, the result in assay [5], in assay [6], in assay [7] and in assay [8] was inactive.
Consider `Fc1ccc2nc(-c3cccc(-c4ccc(CNCc5ccccc5)cc4)c3)[nH]c2c1`, for which the growth inhibition is 89% (active) in assay [1] and 102% (active) in assay [4]. Besides, the figures for the inhibition in assay [2] and in assay [3] were 27% and -1%, respectively. Also, the result in assay [5], in assay [6], in assay [7] and in assay [8] was inactive.
Regarding `NC(=NCCCCC1CCCCC1)c1cccc(C(N)=NCCCCC2CCCCC2)n1`, the growth inhibition was 19% in assay [1] and 100% (active) in assay [4]. The values for the inhibition in assay [2] and in assay [3] were 99% (active) and 3%, respectively. Also, the result in assay [5], in assay [6], in assay [7] and in assay [8] was inactive.
With `Cc1noc(C)c1-c1cccc(CNCc2ccc(-c3ccc(-c4nc5ccc(F)cc5[nH]4)s3)cc2)c1`, the growth inhibition was 93% (active) in assay [1] and 102% (active) in assay [4]. The inhibition in assay [2] is 45%; in assay [3] it was 6%. The outcome in assay [5], in assay [6], in assay [7] and in assay [8] was inactive.
In the case of `COc1cccc(Nc2nccc(NCC(O)c3ccc(C(F)(F)F)cc3)n2)c1` (stereo not given), the growth inhibition in assay [1] was 28%; in assay [4], 99% (active). Further, the inhibition in assay [2] was 14%; in assay [3] it was -4%. Also, the outcome in assay [5], in assay [6], in assay [7] and in assay [8] was inactive.
On to `CC(CN(C)C)C(=O)Nc1cccc(-c2ccc(-c3nc4ccc(F)cc4[nH]3)s2)c1` (stereo not given), for which the growth inhibition in assay [1] is 99% (active); in assay [4] it was 100% (active). Moreover, the inhibition was 3% in assay [2] and -6% in assay [3]. Moreover, the outcome in assay [5], in assay [6], in assay [7] and in assay [8] was inactive.
For the compound `Cc1cc(NC(=O)c2cc(S(=O)(=O)N3CCCCC3)ccc2C)no1`, the growth inhibition in assay [1] is 29%; in assay [4], 95% (active). Further, the inhibition in assay [2] and in assay [3] was -7% each time. The result in assay [5], in assay [6], in assay [7] and in assay [8] was inactive.
With `O=C(NC1CCN(CC2(c3ccccc3F)CCCC2)CC1)c1ccn[nH]1`, the growth inhibition is 91% (active) in assay [1] and 93% (active) in assay [4]. Further, the figures for the inhibition in assay [2] and in assay [3] were -5% and -1%, respectively. For the same compound, the outcome in assay [5], in assay [6], in assay [7] and in assay [8] was inactive.
`NC1=NC(c2ccccc2)N(c2ccccc2)C(N)=N1` (stereo not given): the results for the growth inhibition in assay [1] and in assay [4] were 85% (active) and 96% (active), respectively. For the same compound, the inhibition is 0% in assay [2] and 2% in assay [3]. Besides, the result in assay [5], in assay [6], in assay [7] and in assay [8] was inactive.
As for `Cc1cc(C)n(Cc2ccc(C(=O)NCC3CCCCC3)cc2)n1`, the figures for the growth inhibition in assay [1] and in assay [4] were 1% and 95% (active), respectively. In addition, the inhibition in assay [2] was 0%; in assay [3] it was 2%. In addition, the outcome in assay [5], in assay [6], in assay [7] and in assay [8] was inactive.
On to `O=C(Nc1cccc(-c2cccc(-c3nc4ccc(F)cc4[nH]3)c2)c1)Nc1ccc2c(c1)OCO2`, for which the results for the growth inhibition in assay [1] and in assay [4] were 49% and 101% (active), respectively. Moreover, the inhibition was 30% in assay [2] and -4% in assay [3]. For the same compound, the outcome in assay [5], in assay [6], in assay [7] and in assay [8] was inactive.
Turning to `CN(C)Cc1cccc2[nH]c(-c3csc(Cc4cc(Cl)ccc4OCc4ccccc4)n3)nc12`, the growth inhibition is 77% (active) in assay [1] and 100% (active) in assay [4]. The inhibition in assay [2] was 14%; in assay [3], -2%. Moreover, the outcome in assay [5], in assay [6], in assay [7] and in assay [8] was inactive.
`CCCCCCC1(C)N=C(N)N=C(N)C1c1ccc(Cl)c(Cl)c1` (stereo not given): the growth inhibition is 43% in assay [1] and 94% (active) in assay [4]. Moreover, the inhibition in assay [2] was 18%; in assay [3], -9%. Further, the result in assay [5], in assay [6], in assay [7] and in assay [8] was inactive.
In the case of `O=C(CC1CCCCC1)NCC(NCCCNc1cc(=O)c2ccccc2[nH]1)c1cc(Br)cc(Br)c1` (stereo not given), the growth inhibition in assay [1] is 52% (active); in assay [4], 95% (active). Also, the inhibition in assay [2] is 8%; in assay [3] it was 0%. The outcome in assay [5], in assay [6], in assay [7] and in assay [8] was inactive.
In the case of `O=C(NCCN1CCCC1)c1cccc(-c2ccc(-c3nc4ccccc4[nH]3)s2)c1`, the growth inhibition in assay [1] was 13%; in assay [4] it was 96% (active). The inhibition in assay [2] is 27%; in assay [3], 4%. Moreover, the result in assay [5], in assay [6], in assay [7] and in assay [8] was inactive.
Turning to `O=C(Nc1ccccc1)N(Cc1ccc(-c2cccc(CNC3CCCC3)c2)cc1)C1CCN(Cc2ccccc2)CC1`, the growth inhibition in assay [1] is 67% (active); in assay [4], 101% (active). Also, the inhibition in assay [2] is 43%; in assay [3], 1%. In addition, the outcome in assay [5], in assay [6], in assay [7] and in assay [8] was inactive.
For `O=C(Nc1cccc(OCc2ccccc2)c1)c1ccc(CN2CCC(Cc3ccccc3)CC2)cc1`, the growth inhibition in assay [1] was 27%; in assay [4], 100% (active). The figures for the inhibition in assay [2] and in assay [3] were 41% and 3%, respectively. Further, the result in assay [5], in assay [6], in assay [7] and in assay [8] was inactive.
